Measured values from PubChem BioAssay (NCATS).
Records with an inconclusive call do not appear. The source made the active and inactive calls. Calls follow the shape of the dose curve; as a rule, active = well fitted inhibition curve with a large enough effect; inconclusive = small, poorly fitted or top-dose-only effect; inactive = flat fitted curve, though single readings scatter.

Tests used:
[1] = qHTS profiling for inhibitors of Plasmodium falciparum proliferation (AID 504749); also: nearly all actives have a fitted effect of over 60% in size;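 as to activity, negative = inhibition: 0% = DMSO vehicle and full inhibition = artemisinin control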; conditions: P. falciparum in erythrocytes, SYBR Green DNA, 72 h, at 28.7 µM (top of the series)
Summary of the method: (§1)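 Each compound contacts P. falciparum-infected red blood cells for 72 h at 37 C; lysis buffer (Tris, EDTA, saponin, Triton X, SYBR Green I) is added and fluorescence measured next morning; values normalized to controls.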

3D7 = assay: as above; conditions: P. falciparum in erythrocytes, SYBR Green DNA, 72 h; series mostly up to 28.7 µM
Summary of the method: as §1

7G8 = assay: as above; conditions: P. falciparum in erythrocytes, SYBR Green DNA, 72 h; series mostly up to 28.7 µM
Summary of the method: as §1

AA1029 = assay: as above; conditions: P. falciparum in erythrocytes, SYBR Green DNA, 72 h; series mostly up to 28.7 µM
Summary of the method: as §1

AS120 = assay: as above; conditions: P. falciparum in erythrocytes, SYBR Green DNA, 72 h; series mostly up to 28.7 µM
Summary of the method: as §1

ATS189 = assay: as above; conditions: P. falciparum in erythrocytes, SYBR Green DNA, 72 h; series mostly up to 28.7 µM
Summary of the method: as §1

ATS95 = assay: as above; conditions: P. falciparum in erythrocytes, SYBR Green DNA, 72 h; series mostly up to 28.7 µM
Summary of the method: as §1

C2A = assay: as above; conditions: P. falciparum in erythrocytes, SYBR Green DNA, 72 h; series mostly up to 28.7 µM
Summary of the method: as §1

CP185 = assay: as above; conditions: P. falciparum in erythrocytes, SYBR Green DNA, 72 h; series mostly up to 28.7 µM
Summary of the method: as §1

CP191 = assay: as above; conditions: P. falciparum in erythrocytes, SYBR Green DNA, 72 h; series mostly up to 28.7 µM
Summary of the method: as §1

CP192 = assay: as above; conditions: P. falciparum in erythrocytes, SYBR Green DNA, 72 h; series mostly up to 28.7 µM
Summary of the method: as §1

CP194 = assay: as above; conditions: P. falciparum in erythrocytes, SYBR Green DNA, 72 h; series mostly up to 28.7 µM
Summary of the method: as §1

CP201 = assay: as above; conditions: P. falciparum in erythrocytes, SYBR Green DNA, 72 h; series mostly up to 28.7 µM
Summary of the method: as §1

CP203 = assay: as above; conditions: P. falciparum in erythrocytes, SYBR Green DNA, 72 h; series mostly up to 28.7 µM
Summary of the method: as §1

CP211 = assay: as above; conditions: P. falciparum in erythrocytes, SYBR Green DNA, 72 h; series mostly up to 28.7 µM
Summary of the method: as §1

CP215 = assay: as above; conditions: P. falciparum in erythrocytes, SYBR Green DNA, 72 h; series mostly up to 28.7 µM
Summary of the method: as §1

CP217 = assay: as above; conditions: P. falciparum in erythrocytes, SYBR Green DNA, 72 h; series mostly up to 28.7 µM
Summary of the method: as §1

CP237 = assay: as above; conditions: P. falciparum in erythrocytes, SYBR Green DNA, 72 h; series mostly up to 28.7 µM
Summary of the method: as §1

CP238 = assay: as above; conditions: P. falciparum in erythrocytes, SYBR Green DNA, 72 h; series mostly up to 28.7 µM
Summary of the method: as §1

CP247 = assay: as above; conditions: P. falciparum in erythrocytes, SYBR Green DNA, 72 h; series mostly up to 28.7 µM
Summary of the method: as §1
Potency is read from the fitted curve at half-maximal effect.

O=C(O)/C=C/C(=O)Nc1ccc(S(=O)(=O)Nc2nccs2)cc1
inactive: activity, negative = inhibition ([1]; parasite line A) 17.5% | activity, negative = inhibition ([1]; parasite line B) -1.66% | Potency (3D7) | Potency (7G8) | Potency (AA1029) | Potency (AS120) | Potency (ATS189) | Potency (ATS95) | Potency (C2A) | Potency (CP185) | Potency (CP191) | Potency (CP192) | Potency (CP194) | Potency (CP201) | Potency (CP203) | Potency (CP211) | Potency (CP215) | Potency (CP217) | Potency (CP237) | Potency (CP238) | Potency (CP247)

CCOC(=S)SSC(=S)OCC
inactive: activity, negative = inhibition ([1]; parasite line A) 12.6% | activity, negative = inhibition ([1]; parasite line B) -0.533% | Potency (3D7) | Potency (7G8) | Potency (AA1029) | Potency (AS120) | Potency (ATS189) | Potency (ATS95) | Potency (C2A) | Potency (CP185) | Potency (CP191) | Potency (CP192) | Potency (CP194) | Potency (CP201) | Potency (CP203) | Potency (CP211) | Potency (CP215) | Potency (CP217) | Potency (CP237) | Potency (CP238)

Cc1cc(-c2ccc(N=Nc3ccc4c(S(=O)(=O)O)cc(S(=O)(=O)O)c(N)c4c3O)c(C)c2)ccc1N=Nc1ccc2c(S(=O)(=O)O)cc(S(=O)(=O)O)c(N)c2c1O
inactive: activity, negative = inhibition ([1]; parasite line A) 3.16% | activity, negative = inhibition ([1]; parasite line B) 5.39% | Potency (3D7) | Potency (7G8) | Potency (AA1029) | Potency (AS120) | Potency (ATS189) | Potency (ATS95) | Potency (C2A) | Potency (CP185) | Potency (CP191) | Potency (CP192) | Potency (CP194) | Potency (CP201) | Potency (CP203) | Potency (CP211) | Potency (CP215) | Potency (CP217) | Potency (CP237) | Potency (CP238) | Potency (CP247)

CO[C@H]1C[C@@H]2CC[C@@H](C)[C@@](O)(O2)C(=O)C(=O)N2CCCC[C@H]2C(=O)O[C@H]([C@H](C)C[C@@H]2CC[C@@H](OC(=O)C(C)(CO)CO)[C@H](OC)C2)CC(=O)[C@H](C)/C=C(\C)[C@@H](O)[C@@H](OC)C(=O)[C@H](C)C[C@H](C)/C=C/C=C/C=C/1C
inactive: activity, negative = inhibition ([1]; parasite line A) 5.02% | activity, negative = inhibition ([1]; parasite line B) 6.39% | Potency (3D7) | Potency (7G8) | Potency (AA1029) | Potency (AS120) | Potency (ATS189) | Potency (ATS95) | Potency (C2A) | Potency (CP185) | Potency (CP191) | Potency (CP192) | Potency (CP194) | Potency (CP201) | Potency (CP203) | Potency (CP211) | Potency (CP215) | Potency (CP217) | Potency (CP237) | Potency (CP238) | Potency (CP247)

O=S(=O)(O)CCCS(=O)(=O)O
inactive: activity, negative = inhibition ([1]; parasite line A) -6.14% | activity, negative = inhibition ([1]; parasite line B) 2.06% | Potency (3D7) | Potency (7G8) | Potency (AA1029) | Potency (AS120) | Potency (ATS189) | Potency (ATS95) | Potency (C2A) | Potency (CP185) | Potency (CP191) | Potency (CP192) | Potency (CP194) | Potency (CP201) | Potency (CP203) | Potency (CP211) | Potency (CP215) | Potency (CP217) | Potency (CP237) | Potency (CP238) | Potency (CP247)

Nc1nccs1
inactive: activity, negative = inhibition ([1]; parasite line A) 12.4% | activity, negative = inhibition ([1]; parasite line B) 11.4% | Potency (3D7) | Potency (7G8) | Potency (AA1029) | Potency (AS120) | Potency (ATS189) | Potency (ATS95) | Potency (C2A) | Potency (CP185) | Potency (CP191) | Potency (CP192) | Potency (CP194) | Potency (CP201) | Potency (CP203) | Potency (CP211) | Potency (CP215) | Potency (CP217) | Potency (CP237) | Potency (CP238) | Potency (CP247)

CC/C=C\C/C=C\C/C=C\C/C=C\C/C=C\C/C=C\CCC(=O)O
active: Potency (7G8) 12.6 µM
inactive: activity, negative = inhibition ([1]; parasite line A) -24.9% | activity, negative = inhibition ([1]; parasite line B) -13.6% | Potency (3D7) | Potency (AA1029) | Potency (AS120) | Potency (ATS189) | Potency (ATS95) | Potency (C2A) | Potency (CP185) | Potency (CP191) | Potency (CP192) | Potency (CP194) | Potency (CP201) | Potency (CP203) | Potency (CP211) | Potency (CP215) | Potency (CP217) | Potency (CP237) | Potency (CP238) | Potency (CP247)

Cc1cccc(C)c1NC(=O)C1CCCCN1C (stereo unspecified)
inactive: activity, negative = inhibition ([1]; parasite line A) -4.61% | activity, negative = inhibition ([1]; parasite line B) -9.47% | Potency (3D7) | Potency (7G8) | Potency (AA1029) | Potency (AS120) | Potency (ATS189) | Potency (ATS95) | Potency (C2A) | Potency (CP185) | Potency (CP191) | Potency (CP192) | Potency (CP194) | Potency (CP201) | Potency (CP203) | Potency (CP211) | Potency (CP215) | Potency (CP217) | Potency (CP237) | Potency (CP238) | Potency (CP247)

CC1(O)CCC(C(C)(C)O)CC1 (stereo unspecified)
inactive: activity, negative = inhibition ([1]; parasite line A) -2.29% | activity, negative = inhibition ([1]; parasite line B) 4.1% | Potency (3D7) | Potency (7G8) | Potency (AA1029) | Potency (AS120) | Potency (ATS189) | Potency (ATS95) | Potency (C2A) | Potency (CP185) | Potency (CP191) | Potency (CP192) | Potency (CP194) | Potency (CP201) | Potency (CP203) | Potency (CP211) | Potency (CP215) | Potency (CP217) | Potency (CP237) | Potency (CP238) | Potency (CP247)

CC(C)[C@@H](N)C(=O)O
inactive: activity, negative = inhibition ([1]; parasite line A) 1.17% | activity, negative = inhibition ([1]; parasite line B) 12.2% | Potency (3D7) | Potency (7G8) | Potency (AA1029) | Potency (AS120) | Potency (ATS189) | Potency (ATS95) | Potency (C2A) | Potency (CP185) | Potency (CP191) | Potency (CP192) | Potency (CP194) | Potency (CP201) | Potency (CP203) | Potency (CP211) | Potency (CP215) | Potency (CP217) | Potency (CP237) | Potency (CP238) | Potency (CP247)

CCN(CC)C(=O)c1cccnc1
inactive: activity, negative = inhibition ([1]; parasite line A) 10.9% | activity, negative = inhibition ([1]; parasite line B) 11.6% | Potency (3D7) | Potency (7G8) | Potency (AA1029) | Potency (AS120) | Potency (ATS189) | Potency (ATS95) | Potency (C2A) | Potency (CP185) | Potency (CP191) | Potency (CP192) | Potency (CP194) | Potency (CP201) | Potency (CP203) | Potency (CP211) | Potency (CP215) | Potency (CP217) | Potency (CP237) | Potency (CP238) | Potency (CP247)

CCCCCCCCCCCCCCCCCC(=O)OC[C@@H](O)[C@H]1OC[C@H](O)[C@H]1O
inactive: activity, negative = inhibition ([1]; parasite line A) -5.9% | activity, negative = inhibition ([1]; parasite line B) -8.53% | Potency (3D7) | Potency (7G8) | Potency (AA1029) | Potency (AS120) | Potency (ATS189) | Potency (ATS95) | Potency (C2A) | Potency (CP185) | Potency (CP191) | Potency (CP192) | Potency (CP194) | Potency (CP201) | Potency (CP203) | Potency (CP211) | Potency (CP215) | Potency (CP217) | Potency (CP237) | Potency (CP238) | Potency (CP247)
